Consider 49 compounds from PubChem BioAssay AID602393 (Broad Institute, 2012).

About 7,000 (2%) of roughly 350,000 compounds were called active. This is one part of a sample in which actives are shown more often than they occur. Rule as the data show it: active = activation above about 40%; inconclusive = no clear call, values can overlap the other calls; inactive = below that.

The experiment is described as follows: raisers of Bmi1 knock-in reporter signal – mouse ES cells, Bmi1 luciferase knock-in, single point, esBAF inhibitor project, primary screen (AID 602393).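 Also: 0% = median of the plate's neutral control wells and 100% = double that signal; a rise in the Bmi1 reporter signal indicates esBAF inhibition.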 Particulars: 24 h, at 12.5 µM, active compounds read high, 100% = twice the neutral-well signal.
In the case of `CO[C@@H]1CN(C)C(=O)c2cc(NC(=O)c3ccccc3F)ccc2OC[C@H](C)NC[C@@H]1C`, the reporter increase was -0.986% (inactive).

As for `COc1ccccc1-c1ccc2c(c1)O[C@H](CN(C)C(=O)c1cccnc1)[C@@H](C)CN([C@H](C)CO)S2(=O)=O`, the reporter increase was 0.986% (inactive). Take `Cc1ccc(S(=O)(=O)Nc2cccc3c2O[C@@H](CN(C)C(=O)Nc2ccccc2)[C@H](C)CN([C@@H](C)CO)C3=O)cc1`: the reporter increase is -4.19% (inactive). For `O=C(c1noc2c1CCCC2)N1CCc2ccccc2C1`, the reporter increase was 63.6% (active). With `O=C(Nc1ccccc1C(=O)Nc1ccncc1)c1ccc([N+](=O)[O-])cc1`, the reporter increase is -2.66% (inactive). The figure for `C[C@@H]1CN([C@@H](C)CO)C(=O)c2cc(NC(=O)Cc3ccccc3)ccc2O[C@@H](C)CCCCO[C@H]1CN(C)C(=O)Nc1cccc2ccccc12` is 1.67% (inactive); for `Cc1ccc(N2C(=O)SC(N(CC(=O)O)c3ccc(C)cc3)C2=O)cc1` (centres undefined) it is -3.76% (inactive). The figure for `CCOC(=O)C1(Cc2ccccc2C)CCCN(C(=O)CCc2c(C)noc2C)C1` (centres undefined) is 4.36% (inactive). Under `Cc1cc(/C=C2/SC(=O)N(CC(=O)N3CCCC3)C2=O)c(C)n1C` stands 0.583% (inactive).

As to `CCC(=O)N1C[C@H](C)[C@H](OC)CN(C)C(=O)c2ccc(NC(=O)Nc3ccc(Cl)cc3)cc2OC[C@H]1C`, the reporter increase was 4.13% (inactive). As to `C[C@H](CO)N1C[C@H](C)[C@@H](CN(C)Cc2ccccn2)Oc2ncc(-c3cccc(F)c3)cc2C1=O`, the reporter increase was 0.648% (inactive).

Consider `COc1ccc(NC(=O)N(C)C[C@H]2OCCCC[C@@H](C)Oc3ccc(NS(=O)(=O)c4ccc(F)cc4)cc3C(=O)N([C@@H](C)CO)C[C@@H]2C)cc1`, for which the reporter increase was 1.41% (inactive).

For the compound `S=C(NCCC1=CCCCC1)Nc1ccccc1`, the reporter increase is 51.5% (active). Under `CC1CN(Cc2ccccc2)C(=S)NC1=O` (centres undefined) stands 2.98% (inactive); under `O=C(Cc1ccccn1)NCC[C@H]1CC[C@H](NS(=O)(=O)c2ccccc2)[C@@H](CO)O1`, -4.76% (inactive). As for `O=C(C[C@H]1CC[C@@H](NC(=O)Cc2ccccn2)[C@H](CO)O1)NCCc1ccccc1`, the reporter increase is 3.63% (inactive). The figure for `CC(C)n1c(COc2ccccc2)nc2ccccc21` is -1.17% (inactive); for `C[C@H]1CN([C@@H](C)CO)C(=O)c2cc(N(C)C)ccc2O[C@@H]1CN(C)C(=O)Nc1ccc2c(c1)OCO2` it is 0.253% (inactive). Under `CCc1nnc(NC(=O)c2cc(S(=O)(=O)N3CCCCC3)ccc2C)s1` stands 8.45% (inactive); under `CSc1ccccc1OCc1cc(C(=O)N(C)CCc2c(C)n[nH]c2C)no1`, -2.74% (inactive); under `O=S(=O)(c1cccs1)N1CCc2ccccc2C1`, -5.9% (inactive). Consider `O=C(NC1CCC1)[C@H]1[C@H](CO)[C@H]2Cn3c(ccc(-c4ccccc4)c3=O)[C@@H]1N2Cc1cocn1`, for which the reporter increase was 12.8% (inactive).

On to `Cc1cccc(N(CC(=O)N2CCOCC2)S(C)(=O)=O)c1`, for which the reporter increase is 0.817% (inactive).

Regarding `COc1ccc(NC(=O)N(C)C[C@@H]2OCc3ccccc3-c3c(n(C)c4ccccc34)C(=O)N([C@H](C)CO)C[C@H]2C)cc1`, the reporter increase is -4.05% (inactive). Regarding `CCOC(=O)c1cc(-c2sc(NC(=O)c3ccccc3)nc2C)n(CCO)n1`, the reporter increase was 12.3% (inactive). The figure for `Cc1nn(-c2ccccc2)c2c1C(c1cccc([N+](=O)[O-])c1)N(c1ccccc1)C(=O)N2` (centres undefined) is 10.1% (inactive). Under `C[C@@H]1CCCCO[C@H](CN(C)S(C)(=O)=O)[C@@H](C)CN([C@H](C)CO)C(=O)c2cc(NC(=O)Nc3ccc4c(c3)OCO4)ccc2O1` stands 6.3% (inactive); under `CC(C)(C)C1CCc2c(sc3nc(SCC(N)=O)nc(N)c23)C1` (centres undefined), -0.656% (inactive); under `O=C(COC(=O)c1ccc(F)cc1)NCCCc1ccccc1`, -1.61% (inactive).

Turning to `O=C(Nc1cccc([N+](=O)[O-])c1)N1CCc2ccccc2C1`, the reporter increase is 45.9% (active).

With `COc1ccccc1-c1cnn2c(N3CCOCC3)cc(C)nc12`, the reporter increase was 57.3% (active). With `COCCCN1C(=O)c2ccc(C(=O)Nc3ccc(OC)cc3OC)cc2C1=O`, the reporter increase was -3.26% (inactive). Under `COc1cccc(-c2ccc3n(c2=O)C[C@H]2[C@H](CO)[C@@H](C(=O)NC4CCCC4)[C@@H]3N2C)c1` stands 3.16% (inactive); under `CN(c1cccc(NC(=O)c2ccc(CN3CCc4ccccc4C3)cc2)c1)S(C)(=O)=O`, -0.323% (inactive). Take `COc1ccc(C(C)(O)c2nc(-c3cc(F)cc(F)c3)cs2)cc1` (centres undefined): the reporter increase is -4.23% (inactive). The figure for `CCCC(=O)Nc1ccc2c(c1)C(=O)N(C)[C@H]1CC[C@@H](CC(=O)NCc3cccc(F)c3)O[C@H]1CO2` is 11.9% (inactive); for `Cn1c(=NC(=O)C2CC2)sc2cc(F)cc(F)c21` it is 62% (active); for `CCOc1ccc(N(CC(=O)NCCc2ccc(F)cc2)S(=O)(=O)c2ccccc2)cc1` it is 1.13% (inactive). The figure for `C[C@@H]1CN([C@H](C)CO)C(=O)c2cc(-c3ccccc3F)cnc2O[C@H]1CN(C)C(=O)NC1CCCCC1` is -2.88% (inactive). `CC(C)NC(=O)N(C)C[C@H]1Oc2ccc(NC(=O)CCC(F)(F)F)cc2CC(=O)N([C@@H](C)CO)C[C@@H]1C`: the reporter increase is -3.69% (inactive). Consider `COc1ccc(/C=C2\CCc3ccccc3C2=O)c(OC)c1OC`, for which the reporter increase is 35.7% (active). `Cc1nn(-c2ccccc2)c(Cl)c1/C=N/NC(=O)c1nn(C)cc1[N+](=O)[O-]`: the reporter increase was 52.5% (active). For the compound `O=C(C[C@H]1C=C[C@H](NC(=O)C2CCOCC2)[C@@H](CO)O1)NCC1CC1`, the reporter increase is -1.58% (inactive). Under `Cc1ccc(S(=O)(=O)N[C@@H]2CC[C@@H](CCn3cc(C(C)C)nn3)O[C@H]2CO)cc1` stands -3.18% (inactive). With `COc1cccc(NC(=O)Nc2ccc3c(c2)C(=O)N(C)C[C@H](OC)[C@@H](C)CN[C@@H](C)CO3)c1`, the reporter increase was 2.37% (inactive).

On to `CNC(=O)C[C@H]1CC[C@@H]2[C@@H](COc3ccc(NC(=O)c4ccc(F)c(F)c4)cc3C(=O)N2C)O1`, for which the reporter increase is 0.615% (inactive). The figure for `CCOC(=O)C1(Cc2ccccc2C)CCCN(C(=O)c2ccc(COC)o2)C1` (centres undefined) is 52.7% (active); for `CCSc1nsc(NC(=O)Nc2cccc(C(C)=O)c2)n1` it is 7.31% (inactive). `COc1ccc(C(=O)NC(=S)NNC(=O)CCc2ccccc2)cc1`: the reporter increase is 50.7% (active).
